Activity calls are given as the source filed them.

This is an account of results in PubChem BioAssay.

A short description of assay [1]: binders of probe aFSTL3 on microarray, primary screen, stem cell growth factor project, biochemical, small-molecule microarray, fluorescence 635/667 (AID 1064).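 Also: measures binding of the biotinylated anti-FSTL3 antibody to printed compounds.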 The conditions noted are these: higher = more signal.
Assay [2] can be described thus: binders from COS7 lysate, DM2A8 probe, primary screen, torsin A project, cell lysate, small-molecule microarray, fluorescence 635/667 (AID 1065). As to conditions: higher = more signal, COS7 lysate expressing mutant human TOR1A.
A short description of assay [3]: binders of probe aFGF2 on microarray, primary screen, stem cell growth factor project, biochemical, small-molecule microarray, fluorescence 635/667 (AID 1067).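 Also: measures binding of biotinylated aFGF2 protein to printed compounds on slides; z-score merges feature fluorescence and signal-to-noise across triplicate slides.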 As to conditions: higher = more signal.
The nature of assay [4]: binders of probe aFGF10 on microarray, primary screen, stem cell growth factor project, biochemical, small-molecule microarray, fluorescence 635/667 (AID 1071).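 Also: score merges 667 nm spot intensity and signal to noise from triplicate slides.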 The conditions noted are these: higher = more signal.
Assay [5] concerns the target Neurogenic locus notch homolog protein 2 (Homo sapiens) (UniProt Q04721). Description: Notch2 binders on small-molecule microarrays, primary screen, biochemical, small-molecule microarray, 635 nm fluorescence, stem cell growth factors (AID 1073). As to conditions: Notch2 binding, higher = more signal.
The target in assay [6] is Pro-neuregulin-1, membrane-bound isoform (Homo sapiens) (UniProt Q02297). Put plainly: NRG1 binders on small-molecule microarrays, primary screen, psychiatric disease protein project, biochemical, small-molecule microarray, fluorescence 635/667 (AID 1075).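 Also: score combines 667 nm spot fluorescence with signal to noise.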 The conditions noted are these: NRG1 binding, 635 nm fluorescence, higher = more signal.
Assay [7] deals with Neuregulin-1 EGF-like domain. Put plainly: binders of neuregulin-1 EGF-like domain, primary screen, biochemical, small-molecule microarray, 635 nm fluorescence (AID 1081).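 Also: binding of the protein to compounds printed on small-molecule microarray slides.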 As to conditions: small-molecule microarray binding, higher = more signal.
The nature of assay [8]: FRG1 promoter luciferase signal modulators, primary screen, FRG1 inhibition for FSHD, cell-based, C2C12 myotubes, firefly/Renilla luciferase, luminescence (AID 1084). The conditions noted are these: higher = more signal, called active from +8 up or from −8 down.
A short description of assay [9]: binders of probe aFST on microarray, primary screen, stem cell growth factor project, biochemical, small-molecule microarray, fluorescence 635/667 (AID 1086).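 Also: score merges 667 nm fluorescence with signal-to-noise of each printed compound spot.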 The conditions noted are these: higher = more signal.
A short description of assay [10]: binders of probe aHhip on microarray, primary screen, stem cell growth factor project, biochemical, small-molecule microarray, fluorescence 635/667 (AID 1087).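 Also: score merges spot fluorescence at 667nm with spot signal to noise ratio.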 As to conditions: higher = more signal.

Sequence of Neurogenic locus notch homolog protein 2 (Homo sapiens) (Q04721 whole entry, looked up, canonical isoform): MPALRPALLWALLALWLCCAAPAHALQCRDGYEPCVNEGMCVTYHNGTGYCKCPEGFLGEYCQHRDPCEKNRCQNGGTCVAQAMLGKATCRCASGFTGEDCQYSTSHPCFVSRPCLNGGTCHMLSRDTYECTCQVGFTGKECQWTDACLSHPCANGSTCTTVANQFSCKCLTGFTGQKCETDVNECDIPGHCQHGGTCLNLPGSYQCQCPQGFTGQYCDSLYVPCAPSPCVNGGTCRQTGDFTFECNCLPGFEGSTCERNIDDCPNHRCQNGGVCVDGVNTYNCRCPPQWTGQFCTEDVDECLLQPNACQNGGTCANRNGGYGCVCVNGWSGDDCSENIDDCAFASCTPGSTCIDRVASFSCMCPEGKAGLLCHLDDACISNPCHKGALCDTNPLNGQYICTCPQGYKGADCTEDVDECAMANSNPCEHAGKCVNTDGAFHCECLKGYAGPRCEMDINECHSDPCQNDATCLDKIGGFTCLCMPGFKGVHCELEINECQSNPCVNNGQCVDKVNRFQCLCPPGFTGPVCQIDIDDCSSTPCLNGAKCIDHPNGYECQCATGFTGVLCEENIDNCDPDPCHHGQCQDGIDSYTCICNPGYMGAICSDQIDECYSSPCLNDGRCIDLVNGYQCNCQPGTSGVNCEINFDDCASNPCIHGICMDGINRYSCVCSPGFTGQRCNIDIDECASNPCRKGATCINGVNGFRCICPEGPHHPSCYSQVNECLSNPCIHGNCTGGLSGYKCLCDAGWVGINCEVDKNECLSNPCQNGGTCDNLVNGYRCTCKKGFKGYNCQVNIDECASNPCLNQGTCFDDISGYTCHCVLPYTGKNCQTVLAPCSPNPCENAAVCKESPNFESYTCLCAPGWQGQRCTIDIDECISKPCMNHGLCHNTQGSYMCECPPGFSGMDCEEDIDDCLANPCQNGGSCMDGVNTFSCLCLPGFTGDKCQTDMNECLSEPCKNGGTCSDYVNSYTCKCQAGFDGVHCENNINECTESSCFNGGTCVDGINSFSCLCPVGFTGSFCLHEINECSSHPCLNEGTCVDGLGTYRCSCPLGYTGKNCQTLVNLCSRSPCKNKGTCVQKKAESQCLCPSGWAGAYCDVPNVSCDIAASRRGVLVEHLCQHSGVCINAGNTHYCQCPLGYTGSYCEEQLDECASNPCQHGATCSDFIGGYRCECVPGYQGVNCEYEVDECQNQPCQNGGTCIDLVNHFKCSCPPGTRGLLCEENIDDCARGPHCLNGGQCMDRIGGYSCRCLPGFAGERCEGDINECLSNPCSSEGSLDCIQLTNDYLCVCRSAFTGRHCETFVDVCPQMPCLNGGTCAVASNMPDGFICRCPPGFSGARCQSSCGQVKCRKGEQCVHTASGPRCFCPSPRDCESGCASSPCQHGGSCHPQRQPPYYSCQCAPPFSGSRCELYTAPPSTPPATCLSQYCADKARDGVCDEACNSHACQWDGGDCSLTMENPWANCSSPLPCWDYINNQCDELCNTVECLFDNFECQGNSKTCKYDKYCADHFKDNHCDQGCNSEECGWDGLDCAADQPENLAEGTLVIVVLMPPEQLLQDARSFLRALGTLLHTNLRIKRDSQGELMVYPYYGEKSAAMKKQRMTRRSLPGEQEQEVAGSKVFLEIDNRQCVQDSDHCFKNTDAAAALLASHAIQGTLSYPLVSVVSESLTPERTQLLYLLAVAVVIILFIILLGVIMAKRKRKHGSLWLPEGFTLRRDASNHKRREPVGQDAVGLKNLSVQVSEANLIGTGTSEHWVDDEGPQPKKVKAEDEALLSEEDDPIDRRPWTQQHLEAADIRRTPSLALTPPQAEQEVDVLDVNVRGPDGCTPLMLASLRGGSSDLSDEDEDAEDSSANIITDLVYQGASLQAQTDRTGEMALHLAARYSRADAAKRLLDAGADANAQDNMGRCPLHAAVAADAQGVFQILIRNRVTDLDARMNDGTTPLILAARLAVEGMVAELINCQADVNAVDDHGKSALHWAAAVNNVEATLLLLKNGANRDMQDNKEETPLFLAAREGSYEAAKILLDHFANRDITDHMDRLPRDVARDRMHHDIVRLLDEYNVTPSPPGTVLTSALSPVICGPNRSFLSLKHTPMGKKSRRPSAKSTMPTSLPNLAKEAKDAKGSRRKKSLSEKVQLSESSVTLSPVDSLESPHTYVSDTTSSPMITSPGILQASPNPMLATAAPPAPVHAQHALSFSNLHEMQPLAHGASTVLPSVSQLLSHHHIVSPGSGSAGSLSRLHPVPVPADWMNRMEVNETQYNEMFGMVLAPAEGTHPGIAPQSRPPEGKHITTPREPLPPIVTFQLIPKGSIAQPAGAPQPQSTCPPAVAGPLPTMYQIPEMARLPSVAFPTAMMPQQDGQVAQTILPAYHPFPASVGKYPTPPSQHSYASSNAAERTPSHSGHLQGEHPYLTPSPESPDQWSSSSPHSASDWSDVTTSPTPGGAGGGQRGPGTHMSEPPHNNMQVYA
Sequence of Pro-neuregulin-1, membrane-bound isoform (Homo sapiens) (Q02297 whole entry, looked up, the tested form may be a part, canonical isoform): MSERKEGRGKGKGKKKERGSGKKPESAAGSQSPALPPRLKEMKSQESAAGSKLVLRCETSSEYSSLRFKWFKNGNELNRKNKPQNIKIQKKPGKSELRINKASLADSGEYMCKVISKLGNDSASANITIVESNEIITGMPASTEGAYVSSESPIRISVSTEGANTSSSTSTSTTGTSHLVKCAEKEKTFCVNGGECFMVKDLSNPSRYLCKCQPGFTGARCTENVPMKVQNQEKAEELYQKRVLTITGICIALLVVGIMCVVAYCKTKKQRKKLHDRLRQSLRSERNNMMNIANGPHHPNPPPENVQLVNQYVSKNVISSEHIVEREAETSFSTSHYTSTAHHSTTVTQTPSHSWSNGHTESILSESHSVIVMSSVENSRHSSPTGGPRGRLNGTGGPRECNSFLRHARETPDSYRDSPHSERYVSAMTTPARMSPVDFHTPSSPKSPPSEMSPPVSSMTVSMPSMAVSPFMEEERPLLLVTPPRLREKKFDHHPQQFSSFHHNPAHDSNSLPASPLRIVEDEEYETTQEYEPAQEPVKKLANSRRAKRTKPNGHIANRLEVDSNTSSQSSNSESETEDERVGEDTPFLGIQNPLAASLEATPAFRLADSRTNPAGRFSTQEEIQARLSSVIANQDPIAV

For `Cc1ccc(F)cc1S(=O)(=O)N[C@@H]1CCN(Cc2ccc(Oc3ccccc3)cc2)C1`, the composite z-score is -0.191 in [1]; 0.45 in [2]; -0.144 in assay [3]; -0.3 in [4]; -0.155 in assay [5]; 0.0412 in [6]. Also, the figures for the composite z-score in assay [7], in assay [9] and in assay [10] were -0.014, 0.0111 and -0.34, respectively. Besides, the z-score in assay [8] is -1.9 (inactive).
Turning to `COC(=O)[C@@]1(Cc2ccccc2)[C@H]2c3cc(C(=O)N4CCCC4)[nH]c3C[C@H]2CN1C(=O)c1ccccc1`, the composite z-score was 0.718 in assay [1]; 0.065 in assay [2]; 0.134 in [3]; -0.0267 in [4]; 1.13 in [5]; 1.29 in [6]. The composite z-score in assay [7] was 0.664; in assay [9] it was 0.623; in assay [10], -0.133. Further, in assay [8], the z-score is 0.535 (inactive).
`COc1ccc(CCNC(=O)[C@@]2(Sc3ccc(C)cc3)CC(=O)N(Cc3cc(C(F)(F)F)cc(C(F)(F)F)c3)[C@@H]2c2ccc(CO)cc2I)cc1`: the composite z-score is 0.332 in assay [1]; -0.671 in [2]; -0.0894 in [3]; -0.0189 in assay [4]; -0.632 in [5]; 0.899 in [6]. Further, the composite z-score in assay [7] is 1.07; in assay [9] it was 0.582; in assay [10], -0.271. For the same compound, in assay [8], the z-score is 0.214 (inactive).
`COc1ccc(NC(=O)O[C@H]2[C@H](OC(=O)Nc3ccc4c(c3)OCO4)[C@@H](OC(=O)Nc3ccc4c(c3)OCO4)[C@@H](OC)O[C@@H]2CO)cc1`: the composite z-score in assay [1] is 0.157; in [2] it was -0.0536; in assay [3], 0.0397; in [4] it was 0.639; in assay [5], 0.922; in [6], 1.57. Besides, the composite z-score is 1.2 in assay [7], 0.4 in assay [9] and -0.0296 in assay [10]. Besides, the z-score in assay [8] is 6.75 (inactive).
As to `CC(C)C(CO)N1C(=O)[C@]2(C)C3C(=O)OCCC/C=C\[C@H]3OC23C=CCN(c2ccc(Cl)cc2)C(=O)[C@@H]13` (stereo not given in full), the composite z-score in assay [1] is 0.0972; in assay [2], -0.481; in assay [3], -0.101; in assay [4], -0.17; in assay [5] it was -0.689; in assay [6], 0.344. Besides, the composite z-score in assay [7] is 1.11; in assay [9], 0.0043; in assay [10], -0.0994. The z-score in assay [8] was 0.0186 (inactive).
Take `Cc1ccc(S[C@]2(C(=O)NC3CC3)CC(=O)N(Cc3ccccc3Cl)[C@@H]2c2ccc(CO)cc2I)cc1`: the composite z-score in assay [1] is 0.29; in assay [2], 0.132; in [3], -0.106; in assay [4], 0.171; in assay [5], 0.0538; in [6] it was 1.72. Further, the composite z-score is 1.24 in [7], -0.0129 in assay [9] and -0.123 in [10]. The z-score in [8] was -2.19 (inactive).
With `O=C1OCC=C[C@H]2OC34C=CCN(Cn5nnc6ccccc65)C(=O)[C@H]3N(CCCCCCO)C(=O)[C@@H]4[C@@H]12` (stereo not given in full), the composite z-score in assay [1] is 0.492; in [2], -0.334; in assay [3], -0.163; in [4] it was -0.54; in assay [5], -0.522; in assay [6] it was 1.91. Moreover, the composite z-score was 1.52 in assay [7], -0.116 in [9] and -0.201 in [10]. In addition, the z-score in assay [8] was 0.215 (inactive).
Turning to `C=C(COC)/C(=C/C[C@@H](OC(=O)c1ccncc1)c1ccc(CO)o1)c1cnc2ccccc2c1`, the composite z-score is -0.376 in assay [1]; 1.03 in [2]; 0.0235 in assay [3]; 1.2 in [4]; 1.73 in assay [5]; 1.5 in assay [6]. For the same compound, the composite z-score in [7] stood at 1.34; in assay [9], 0.668; in [10], 0.115. Also, the z-score in [8] is 0.487 (inactive).
Take `COCCOC(=O)N1C(=O)[C@@]2(c3cc(C#CC4=CCCCC4)ccc31)[C@H](C(=O)N1CCN(c3ncccn3)CC1)[C@H]1C(=O)O[C@H](c3ccccc3)[C@H](c3ccccc3)N1[C@@H]2c1ccc(O)cc1`: the composite z-score is -0.0505 in assay [1]; 0.181 in assay [2]; 0.0467 in assay [3]; 0.669 in assay [4]; 1.33 in [5]; 0.79 in assay [6]. In addition, the composite z-score in assay [7] was 1.24; in [9], 0.442; in assay [10], 0.208. Besides, in assay [8], the z-score was 0.378 (inactive).
For `C=CCN1Cc2ccccc2C[C@@]2(N=C(c3ccc(OCCCO)cc3)O[C@H]2c2ccccc2)C1=O`, the composite z-score in [1] is 0.633; in assay [2], 0.604; in [3], 0.0109; in assay [4], -0.364; in assay [5] it was 1.09; in [6], 1.04. Further, the composite z-score in assay [7] was determined as 1.29; in assay [9], 0.383; in assay [10], 0.297. Also, the z-score in assay [8] was -1.32 (inactive).
As to `CN1C2C=C(CCCO)C(C3C(=O)N(C(N)=O)C(=O)C32)C1c1cccs1` (stereo not given), the composite z-score was -0.153 in [1]; 0.104 in assay [2]; -0.116 in assay [3]; -1.63 in [4]; 0.127 in assay [5]; -0.317 in assay [6]. The composite z-score in [7] was 0.165; in assay [9], 0.0118; in [10] it was 0.303. In addition, the z-score in assay [8] was -0.194 (inactive).
`COc1ccccc1CN1C(=O)c2ccccc2[C@](Cc2ccccc2I)(C(=O)NC(C)C)[C@@H]1c1ccc(CO)cc1`: the composite z-score in [1] was -0.515; in [2], 0.49; in [3] it was -0.0296; in [4] it was 0.732; in [5], 1.43; in [6], 1.7. In addition, the composite z-score is 1.15 in assay [7], 0.614 in [9] and 0.0373 in assay [10]. In addition, the z-score in assay [8] was -2.79 (inactive).
`O=C1C[C@@](C(=O)NCC(F)(F)F)(c2ccc([N+](=O)[O-])cc2)[C@@H](c2ccc(CO)cc2)N1C1CCCCC1`: the composite z-score in assay [1] worked out at 0.99; in assay [2] it was 1.2; in assay [3], 0.0216; in assay [4], 0.606; in assay [5] it was 0.303; in [6], 1.24. Further, the composite z-score was 1.37 in assay [7], 0.243 in assay [9] and 0.554 in assay [10]. The z-score in [8] was 0.265 (inactive).
Consider `[N-]=[N+]=Nc1ccccc1[C@@H]1OC(c2ccc(OCCCO)cc2)=N[C@]1(CCS(=O)(=O)c1ccccc1)C(=O)NCCN1CCOCC1`, for which the composite z-score in assay [1] was 0.483; in assay [2], 1.88; in assay [3] it was 0.0315; in assay [4], 0.664; in assay [5], 1.58; in assay [6], 0.806. Moreover, the values for the composite z-score in [7], in assay [9] and in [10] were 1.25, 0.925 and 0.417, respectively. In assay [8], the z-score is 1.2 (inactive).
With `O=C1NC(=O)C2C1C=CC(C(O)c1ccc3c(c1)OCO3)N2Nc1ccccn1` (stereo not given), the composite z-score in [1] is -0.0049; in assay [2] it was 0.0415; in assay [3] it was 0.271; in assay [4], 0.204; in assay [5], 0.994; in [6], 1.91. For the same compound, the values for the composite z-score in [7], in [9] and in [10] were 1.16, 0.364 and 0.0274, respectively. Further, the z-score in [8] was -0.653 (inactive).
Consider `C=C[C@@H](COC(C)=O)NS(=O)(=O)c1ccc(Br)cc1`, for which the composite z-score is -0.35 in assay [1]; 0.242 in assay [2]; -0.0296 in assay [3]; 0.135 in assay [4]; 0.414 in assay [5]; 0.0227 in assay [6]. In addition, the composite z-score in assay [7] was 0.564; in assay [9], 0.111; in [10], -0.0672. Moreover, the z-score in assay [8] is 1.39 (inactive).
